Inconclusive results are not listed. The source made the active and inactive calls. Calls come from the whole dose curve; as a rule, active = well fitted curve in the direction sought with a large enough effect; inconclusive = small, poorly fitted or top-dose-only effect, or another doubt; inactive = no such curve, though single readings can be large; an effect the other way counts as inactive or inconclusive.
Tests used:
[1] = Cell Viability - LYMP2-003 (AID 965); details: LYMP2-003 lymphoblastoid cell viability; series mostly up to 92.2 µM;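 note: cells exposed to compounds for 24 h before reading; nearly all actives have a fitted effect of over 50% in size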; note: potency is the fitted concentration of half-maximal effect
Procedure, shortened: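 Seed 2500 lymphoblastoid cells/well; incubate 5 hr, 37 C; add compounds; incubate 24 hr, 37 C; add CellTiter-Glo, 30 min RT; read luminescence. AC50 from Hill fit.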

[2] = Cell Viability - LYMP2-005 (AID 967); details: LYMP2-005 lymphoblastoid cell viability; series mostly up to 92.2 µM
Procedure, shortened: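 Acute cytotoxicity is scored as a concentration-dependent drop in intracellular ATP in human lymphoblastoid LYMP2-005 cells after 24 h compound treatment. ATP is quantified by luciferase luminescence, and AC50 is derived by Hill-equation modelling.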

[3] = Cell Viability - LYMP2-009 (AID 968); details: LYMP2-009 lymphoblastoid cell viability; series mostly up to 92.2 µM; note: nearly all actives have a fitted effect of over 55% in size; note: potency is the fitted concentration of half-maximal effect
[4] = Cell Viability - LYMP2-011 (AID 969); details: LYMP2-011 lymphoblastoid cells viability; series mostly up to 92.2 µM; note: nearly all actives have a fitted effect of over 60% in size; note: potency is the fitted concentration of half-maximal effect
Procedure, shortened: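 Human lymphoblastoid cells (2500/well) were plated in complete medium, preincubated 5 hr at 37 C, then exposed to compounds for 24 hr at 37 C. Intracellular ATP was read by CellTiter-Glo luminescence, and AC50 came from Hill-equation concentration-response fits.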

[5] = Cell Viability - LYMP2-013 (AID 970); details: LYMP2-013 lymphoblastoid cells viability; series mostly up to 92.2 µM; note: nearly all actives have a fitted effect of over 55% in size; note: potency is the fitted concentration of half-maximal effect
Procedure, shortened: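 Human lymphoblastoid cells, 2500/well, were preincubated 5 hr at 37 C, then treated with compounds for 24 hr at 37 C in complete medium. Intracellular ATP was read by CellTiter-Glo luminescence; AC50 from Hill-equation fits of concentration-response data.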

[6] = Cell Viability - LYMP2-017 (AID 972); details: LYMP2-017 lymphoblastoid cell viability; series mostly up to 92.2 µM; note: nearly all actives have a fitted effect of over 55% in size; note: potency is the fitted concentration of half-maximal effect
Procedure, shortened: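 Human lymphoblastoid cells (2500/well) were seeded in complete medium, held 5 hr at 37 C, then exposed to compounds for 24 hr at 37 C. Intracellular ATP was read by CellTiter-Glo luminescence after 30 min at room temperature, with AC50 values from Hill-equation fits.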

[7] = Cell Viability - LYMP2-019 (AID 973); details: LYMP2-019 lymphoblastoid cell line viability; series mostly up to 92.2 µM; note: nearly all actives have a fitted effect of over 55% in size; note: potency is the fitted concentration of half-maximal effect
Procedure, shortened: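 Human lymphoblastoid cells were seeded at 2500 cells/well, preincubated 5 hr at 37 C, then exposed to compounds for 24 hr at 37 C in complete medium. Intracellular ATP was measured by CellTiter-Glo luminescence; AC50 from Hill fits.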

[8] = Cell Viability - LYMP2-021 (AID 974); details: LYMP2-021 lymphoblastoid cells viability; series mostly up to 92.2 µM; note: potency is the fitted concentration of half-maximal effect
Procedure, shortened: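 Human lymphoblastoid cells (2500/well) were preincubated 5 hr at 37 C, then exposed to compounds for 24 hr at 37 C in complete medium. Intracellular ATP was read by CellTiter-Glo luminescence; AC50 came from Hill-equation fits of concentration-response data.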

[9] = Cell Viability - LYMP2-023 (AID 975); details: LYMP2-023 lymphoblastoid cell viability; series mostly up to 92.2 µM; note: nearly all actives have a fitted effect of over 55% in size; note: potency is the fitted concentration of half-maximal effect
Procedure, shortened: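 Human lymphoblastoid cells (2500/well) were preincubated 5 hr at 37 C, then exposed to compounds for 24 hr at 37 C in complete medium. Cellular ATP was read by CellTiter-Glo luminescence, and AC50 came from Hill-equation fits.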

[10] = Cell Viability - LYMP2-015 (AID 971); details: LYMP2-015 lymphoblastoid cell viability; series mostly up to 92.2 µM; note: nearly all actives have a fitted effect of over 55% in size; note: potency is the fitted concentration of half-maximal effect
Procedure, shortened: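 Human lymphoblastoid cells (2500/well) in complete medium were preincubated 5 hr at 37 C, then compound-treated 24 hr at 37 C. Intracellular ATP was read by CellTiter-Glo luminescence after 30 min at room temperature; AC50 came from Hill-equation concentration-response fits.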

Measured: Potency

Nc1ccc(Cl)cc1N
not listed: [10]
inactive: all other assays above

COc1ccc(C(c2ccc(OC)cc2)C(Cl)(Cl)Cl)cc1
inactive: all assays above

CC(C)(O)C(=O)Nc1ccc([N+](=O)[O-])c(C(F)(F)F)c1
inactive: all assays above

CCCCC(CC)COC(=O)c1ccccc1C(=O)OCC(CC)CCCC (configuration not stated)
inactive: all assays above

CN(C)[C@@H]1C(=O)C(C(N)=O)=C(O)[C@@]2(O)C(=O)C3=C(O)c4c(O)cccc4[C@@](C)(O)[C@H]3[C@H](O)[C@@H]12
inactive: all assays above

c1cc2ccc3cccc4ccc(c1)c2c34
inactive: all assays above

O=C(O)COc1ccccc1
inactive: all assays above

O=[N+]([O-])c1cc([N+](=O)[O-])c2ccccc2c1
inactive: all assays above

CC(=O)[O][Hg][c]1ccccc1
active: [1] 1580 nM | [3] 501 nM | [4] 1000 nM | [5] 631 nM | [10] 631 nM | [6] 631 nM | [7] 794 nM | [8] 794 nM | [9] 1260 nM

CCOCCOC(C)=O
inactive: all assays above

O=C(O)C(Cl)Cl
inactive: all assays above

CCCCOC(=O)c1ccccc1C(=O)OCc1ccccc1
inactive: all assays above

O=[N+]([O-])c1c(Cl)c(Cl)cc(Cl)c1Cl
inactive: all assays above

CCOP(=O)(NC(C)C)Oc1ccc(SC)c(C)c1 (configuration not stated)
inactive: all assays above

O=[N+]([O-])c1c2ccccc2cc2ccccc12
inactive: all assays above

CN(C)NC(=O)CCC(=O)O
inactive: all assays above

Cc1cc(O)ccc1Cl
inactive: all assays above

C1CCC(NC2CCCCC2)CC1
inactive: all assays above

Nc1ccc([N+](=O)[O-])cc1
not listed: [2]
inactive: all other assays above

C=CC(=O)NCNC(=O)C=C
inactive: all assays above

OCCCBr
inactive: all assays above

CCCCCCCCc1ccc(O)cc1
inactive: all assays above

Nc1ccc(Cl)cc1
inactive: all assays above

COC(C)(C)CCCC(C)C/C=C/C(C)=C/C(=O)OC(C)C (configuration not stated)
inactive: all assays above

Nc1ccc(Sc2ccc(N)cc2)cc1
inactive: all assays above

O=S(=O)(c1ccc(Cl)cc1)c1ccc(Cl)cc1
inactive: all assays above

Reference: PubChem BioAssay (NCATS)
